From the antibiotic and cytotoxicity screens of Wong et al. (2023)
Out of some 39,000 compounds screened, about 1,500 (3.8%) were called active. The entries come from a sample that favours actives as a whole.

Test system: HSkMC (human skeletal muscle cells)
Test: cytotoxicity call (relative viability < 0.9)
Details: 10 µM

Row | Compound | cytotoxicity call
1 | COc1ccc(NC(=O)N(C)C[C@@H]2Oc3c(NC(=O)Nc4ccc(C(F)(F)F)cc4)cccc3C(=O)N([C@H](C)CO)C[C@@H]2C)cc1 | inactive
2 | O[C@@H](COc1cccc2ncccc12)CN1CCN([C@@H]2c3ccccc3[C@@H]3[C@H](c4ccccc42)C3(F)F)CC1 | active
3 | Cc1ccc(S(=O)(=O)N(C)C[C@H]2OCCCC[C@H](C)Oc3ccc(NS(=O)(=O)c4ccc(F)cc4)cc3C(=O)N([C@@H](C)CO)C[C@@H]2C)cc1 | inactive
4 | C[C@@H]1CN([C@@H](C)CO)C(=O)c2cccc(NS(=O)(=O)c3cn(C)cn3)c2O[C@H]1CN(C)C(=O)Nc1ccc2c(c1)OCO2 | inactive
5 | CC(=O)O[C@H]1C=C[C@@H](O)C1 | inactive
6 | C[C@@H]1CCCCO[C@@H](CN(C)C(=O)Nc2ccc(C(F)(F)F)cc2)[C@H](C)CN([C@@H](C)CO)C(=O)c2cc(NS(=O)(=O)c3ccc(F)cc3)ccc2O1 | inactive
7 | O=C1CN(S(=O)(=O)Cc2ccccc2)C[C@@H]2[C@@H](c3ccc(C#Cc4cccc(F)c4)cc3)[C@H](CO)N12 | active
8 | C[C@H](CO)N1C[C@H](C)[C@@H](CN(C)Cc2ccc(C(F)(F)F)cc2)Oc2c(NC(=O)Nc3ccc(C(F)(F)F)cc3)cccc2C1=O | inactive
9 | C=CC[C@@H](CC(=O)N(CCO)Cc1ccccc1)C(=O)N[C@@H](COC(=O)[C@H](CC=C)CC(=O)OC(C)(C)C)Cc1c[nH]c2ccccc12 | inactive
10 | COc1ccc2c3c([nH]c2c1)[C@H](CO)N(Cc1ccccc1)C[C@]13CCN(CC1)C(=O)Nc1cccc(c1)F | inactive
11 | COc1ccc(NC(=O)N(C)C[C@@H]2OCc3cnnn3CCCC(=O)N([C@H](C)CO)C[C@@H]2C)c(OC)c1 | inactive
12 | C[C@@H]1CN([C@H](C)CO)C(=O)c2cc(NS(=O)(=O)c3cccs3)ccc2O[C@@H]1CN(C)Cc1ccc(-c2ccccc2)cc1 | active
13 | C[C@H]1CN([C@@H](C)CO)C(=O)c2cc(NC(=O)C3CC3)ccc2O[C@H]1CN(C)Cc1ccc2c(c1)OCO2 | inactive
14 | CN(C)CC(=O)N1[C@@H]2Cn3c(ccc(-c4ccccc4)c3=O)[C@H]1[C@@H](C(=O)N1CCOCC1)[C@@H]2CO | inactive
15 | O=C(CCCCC(=O)N/N=C/[C@H](O)[C@@H](O)[C@H](O[C@@H]1O[C@H](CO)[C@H](O)[C@H](O)[C@H]1O)[C@H](O)CO)NO | inactive
16 | CCCCCN1CC=C[C@@]23O[C@@H]4C=CCOC(=O)[C@@H]4[C@H]2C(=O)N([C@@H](C)CO)[C@@H]3C1=O | inactive
17 | C[C@@H]1CN([C@H](C)CO)C(=O)c2cc(NC(=O)Nc3ccc(F)cc3)ccc2O[C@@H](C)CCCCO[C@@H]1CN(C)Cc1ccccc1 | inactive
18 | C[C@H](CO)N1C[C@H](C)[C@H](CN(C)C(=O)Nc2ccc(F)cc2)Oc2ccc(NS(=O)(=O)c3cn(C)cn3)cc2CC1=O | inactive
19 | C[C@@H]1CCCCO[C@@H](CN(C)S(=O)(=O)c2cn(C)cn2)[C@H](C)CN([C@@H](C)CO)C(=O)c2cc(NS(=O)(=O)c3ccc(F)cc3)ccc2O1 | inactive
